Source: PubChem BioAssay (National Center for Advancing Translational Sciences (NCATS))
The list is not random: actives were taken first. Their share in the collection is about 19%.
TGFb inhibitor: TGF-b pathway inhibition; 410,000 tested, 1.2% active; Potency, µM (top dose mostly 46.1 µM), hits mostly inhibitors; HepG2 CAGA-GFP TGF-b/SMAD3 reporter, GFP fluorescence, 18 h; TGF-beta stimulated, 500 pg/mL final; AID 588855; further: nearly all actives have a fitted effect of over 65% in size
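Inhibition of TGF-beta-driven CAGA-GFP reporter expression in HEPG2 cells is measured by cellular GFP fluorescence after 18 h stimulation with 500 pg/mL recombinant TGF-beta in 1% FBS medium at 37 degrees C.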
HepG2 tox: counter-screen for TGF-b inhibitors: cytotoxicity in HepG2 cells. HepG2 CAGA-GFP viability, ATP luminescence, 18 h. Potency, µM (series often up to 46.1 µM), usual class: cytotoxic. 410,000 tested, 0.76% active. AID 588856
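CellTiter-Glo luminescence gave cytotoxicity after 18 hours at 37 degrees C. The cells were HepG2 CAGA-GFP in 1% FBS DMEM, stimulated with 500 pg/mL TGF-beta after compound addition. %Activity was normalised to no-cell wells (complete cell-killing) and DMSO (no toxicity), and curves were fitted and classified.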
DT40 TDP1 CPT: DT40-hTDP1 cell growth loss with CPT; chicken DT40 Tdp1-/-;hTDP1 cells + 20 nM CPT, ATP luminescence, 48 h; Potency, µM (titrated, usually from 46.2 µM), hits mostly inhibitors; 420,000 tested, 12% active; AID 686979; further: nearly all actives have a fitted effect of over 55% in size
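Chicken DT40 Tdp1-/- cells complemented with human TDP1, 400 cells/well, exposed to compounds plus 20 nM camptothecin for at least 48 h at 37 C; viability read as ATP content by CellTiter-Glo luminescence.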
IL-1B inflam inh: inhibitors of inflammasome signaling (IL-1 beta secretion) | activity change, % at 57.5 µM | THP-1 LPS/ATP IL-1B secretion, AlphaLISA, 16 h; active compounds read low | 360,000 tested, 4.7% active; in the data active means activity change below about -50%; inconclusive means mostly about -30% to -49%
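THP-1 cells pretreated 1 hr with compounds (up to 57.5 uM final), then stimulated with LPS (250 ng/mL final) plus ATP (1.25 mM final); secreted IL-1B measured by AlphaLISA after 16 hr, decreased signal indicating inhibition.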
TDP1 block: inhibitors of human tyrosyl-DNA phosphodiesterase TDP1 | Q9NUW8 | recombinant TDP1, AlphaScreen DNA substrate cleavage | Potency, µM (series often up to 130 µM), hits mostly inhibitors | 350,000 tested, 0.28% active; further: nearly all actives have a fitted effect of over 40% in size
Target sequence (Q9NUW8 whole entry, looked up): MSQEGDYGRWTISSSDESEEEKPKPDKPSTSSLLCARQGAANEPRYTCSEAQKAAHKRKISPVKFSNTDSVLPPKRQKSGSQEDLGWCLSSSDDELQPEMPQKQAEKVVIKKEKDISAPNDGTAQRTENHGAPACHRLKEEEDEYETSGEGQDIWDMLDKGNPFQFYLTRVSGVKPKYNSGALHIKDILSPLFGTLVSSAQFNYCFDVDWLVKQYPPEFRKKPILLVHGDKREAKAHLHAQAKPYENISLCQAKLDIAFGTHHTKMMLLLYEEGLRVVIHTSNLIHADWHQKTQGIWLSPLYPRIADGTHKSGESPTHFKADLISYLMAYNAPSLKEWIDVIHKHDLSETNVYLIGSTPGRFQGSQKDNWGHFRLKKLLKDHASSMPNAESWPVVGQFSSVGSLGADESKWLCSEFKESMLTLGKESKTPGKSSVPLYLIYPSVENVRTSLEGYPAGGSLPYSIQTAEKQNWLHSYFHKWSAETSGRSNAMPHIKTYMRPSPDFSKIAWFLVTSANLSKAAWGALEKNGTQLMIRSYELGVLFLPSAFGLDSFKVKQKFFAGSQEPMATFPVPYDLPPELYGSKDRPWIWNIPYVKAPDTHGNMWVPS
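Enzyme-compound mixtures sat 15 min at room temperature, followed by a 5 min reaction with 15 nM final substrate and 10 min with AlphaScreen beads. Recombinant human Tdp1 was used at 1 nM final.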
DT40 TDP1 no CPT: qHTS for Inhibitors of human tyrosyl-DNA phosphodiesterase 1 (TDP1): qHTS in cells in absence of CPT; AID 686978, 2013; 420,000 tested, 15% active; DT40 Tdp1-/- hTDP1 cells, no CPT, ATP luminescence, 48 h; Potency, µM (top dose mostly 46.2 µM), hits mostly inhibitors; further: nearly all actives have a fitted effect of over 55% in size
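Chicken DT40 Tdp1-/- cells complemented with human TDP1, screened without camptothecin (DMSO vehicle only), 400 cells/well. Compounds pin-transferred, cells incubated at 37 °C for at least 48 hr. Growth read as ATP-dependent luminescence (CellTiter-Glo, 30 min at RT).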
Numbers stand for hits; i = inactive; ? = inconclusive; nt = no result shown; [ ] = remark or other dose. Unless noted, the call rests on the fitted dose curve; in most records, active means well fitted curve in the direction sought with a large enough effect; inconclusive means small, poorly fitted or top-dose-only effect, or another doubt; inactive means no such curve, though single readings can be large; an effect the other way counts as inactive or inconclusive.

SMILES | TGFb inhibitor | HepG2 tox | DT40 TDP1 CPT | IL-1B inflam inh | TDP1 block | DT40 TDP1 no CPT
O=c1c2cccnc2n(Cc2ccccc2F)c(=O)n1Cc1ccc(F)cc1 | i | i | i | nt | i | ?
Cc1n[nH]c(C)c1CCOc1ccc(C(C)C)cc1 | i | i | ? | i | i | ?
Cc1ccc(OCCCCn2c(CO)nc3ccccc32)cc1 | i | i | 23µM | -52 | i | ?
CNCCCCc1cnc(C)c2[nH]c3ccccc3c12 | nt | nt | i[9.04 µM] | nt | i | i[9.04 µM]
COCCn1c(C)cc(O)c(C(c2ccc(OC)cc2)N2CCN(c3ccccc3)CC2)c1=O (centres undefined) | i | i | i | nt | i | i
CCOc1ccc(NC(=O)CSc2oc(-c3ccco3)nc2S(=O)(=O)c2ccc(Cl)cc2)cc1 | i | i | 21µM | nt | i | ?
CCn1c(SCc2ccccc2Cl)nc2nc3c(cc2c1=O)CCCC3 | i | i | 16µM | ? | i | 23µM
CSc1nnc(-c2sc3cc(C(F)(F)F)cnc3c2-c2ccccc2)n1C | i | i | 4.6µM | i | i | 16µM
Cc1ccc(C(=O)OC(C(=O)Nc2ccc(Cl)cc2C(F)(F)F)c2ccccc2)cc1 (centres undefined) | ? | i | ? | i | i | 23µM
O=C(Nc1cccc(NC(=O)c2ccc(-c3ccc(Br)cc3)o2)c1)c1ccco1 | i | i | ? | i | i | 13µM
Cn1c(C(=O)O)c(C=O)c2ccccc21 | i | i | i | -70 | i | i
Cc1ccc(S(=O)(=O)N(C)c2ccc(C(=O)N3CCc4ccccc4C3)cc2)cc1 | ? | i | ? | -62 | i | ?
COc1ccc(N2CC(NC(=O)/C=C\c3ccc4c(c3)OCO4)CC2=O)cc1OC (centres undefined) | i | i | i | nt | i | i
CCN1C(=NCCc2c[nH]c3ccccc23)N[C@@H](c2ccccc2)[C@H](C(=O)OC)[C@H]1C | i | i | 9.2µM | i | nt | 18µM
COc1cccc(/C=C/C(=O)N2CCN(S(=O)(=O)c3ccccc3)CC2)c1 | i | i | ? | i | nt | 20.6µM
CCc1cccc(C)c1NC(=O)c1cc(S(=O)(=O)N2CCCCCC2)cn1C | i | i | ? | nt | i | ?
CN(C(=O)c1cccc(NC(=O)c2ccccc2)c1)C1CCCCC1 | i | i | ? | i | i | i
CC[C@]12c3[nH]c4cc(CCC(=O)N(C)C)ccc4c3CCN1C(=O)[C@@H](CC(=O)NCCC1=CCCCC1)C[C@@H]2C(=O)N1CCN(C(=O)c2ccco2)CC1 | i | i | i | i | i | i
Fc1ccc(-c2nnc(-n3nnc4ccccc43)c3ccccc23)cc1 | i | i | ? | i | nt | 12µM
COc1ccc(C(=O)O)cc1NC(=S)NC(=O)/C=C/c1ccc(C(C)C)cc1 | i | i | i | -66 | nt | i
COCC(=O)N1CCC[C@@]2(CCN(c3ncccn3)C2)C1 | nt | nt | i | nt | nt | i
Cc1ccc(-n2nc(C)c3c(C)c(CCC(=O)NC(C)c4ccccc4)c(C)nc32)cc1 (centres undefined) | i | i | ? | i | i | ?
CC(Oc1ccccc1Cl)C(=O)Nc1ccc(S(=O)(=O)Nc2nccs2)cc1 (centres undefined) | i | i | i | i | i | i
CCc1ccc(-c2nc(SCC(=O)NCC3CCCO3)c(-c3ccc(F)cc3)[nH]2)cc1 (centres undefined) | ? | i | ? | nt | i | 18.4µM
C=CCNc1nc(C(=O)OCC)nc2ccccc12 | i | i | i | i | i | i
SMILES | TGFb inhibitor | HepG2 tox | DT40 TDP1 CPT | IL-1B inflam inh | TDP1 block | DT40 TDP1 no CPT
Cc1cc(C)nc(Nc2nc(C(N)Cc3ccc(Cl)cc3)cs2)n1 (centres undefined) | 16µM | i | 18µM | ? | nt | 18µM
O=C(Nc1ccc(F)cc1)c1ccc(S(=O)(=O)NCC2CCCO2)cc1 (centres undefined) | i | i | 18µM | ? | i | 13µM
CN1CCC2(CC1)N=C(c1ccc(F)cc1)C(=S)N2C(=O)c1ccccc1 | i | i | 7.3µM | i | i | 12µM
CCN(C(=O)c1cccc(S(=O)(=O)N(C)C)c1)C12CC3CC(CC(C3)C1)C2 | i | i | 13µM | i | nt | 12µM
O=C(NCCc1ccc(Cl)cc1)C1CCCN(S(=O)(=O)N2CCCCCC2)C1 (centres undefined) | ? | i | 18µM | i | i | 16µM
CN1CCN(CC(O)COc2ccccc2)CC1 (centres undefined) | i | i | i | i | nt | i
Nc1ncc(Br)cc1S(=O)(=O)NCCC(=O)Nc1cccc(Cl)c1 | i | i | i | -61.1 | i | i
COc1ccc(C(=O)NCC(O)CN2CCOCC2)cc1[N+](=O)[O-] (centres undefined) | i | i | i | i | i | i
Cc1ccc(OCc2nc(-c3ccc(C(=O)N4CCN(c5ccc(Cl)cc5)CC4)cc3)oc2C)cc1 | ? | i | ? | nt | i | ?
COc1ccc(-n2nnnc2C(c2cccc3ccccc23)N2CCN(C/C=C/c3ccccc3)CC2)cc1 (centres undefined) | ? | i | 7.3µM | i | nt | 8.2µM
CC(=O)NC1CCCc2c1cnn2-c1ccc(C(C)(C)C)cc1 (centres undefined) | i | i | ? | i | nt | ?
CC(=O)c1cccc(NC(=O)c2ccc3c(c2)c(C)c(C)n3Cc2ccc(Cl)cc2)c1 | ? | i | 15µM | nt | i | 9.2µM
Cc1ccc(CNC(=O)Cn2ccn(-c3ccc(F)cc3)c(=O)c2=O)cc1 | i | i | i | nt | i | i
COc1ccc(OC[C@@H](CO)OC)cc1 | nt | nt | nt | nt | i[21 µM] | nt
Fc1ccccc1N1CCN(c2ncnc3[nH]ncc23)CC1 | i | i | 15µM | i | i | ?
CC(=O)c1ccc(-c2ccc(C(=O)Nc3nc(-c4ccccn4)cs3)o2)cc1 | 12.6µM | i | 2.91µM | i | i | 3.66µM
C[C@@H]1CN([C@H](C)CO)C(=O)c2cc(NC(=O)Nc3cccc4ccccc34)ccc2O[C@H]1CN(C)Cc1ccc(C(F)(F)F)cc1 | ? | i | 10µM | i | i | 8.2µM
COc1ccccc1-c1cc(C(F)(F)F)n2ncc(C(=O)N3CCc4ccccc4C3)c2n1 | ? | i | ? | i | i | 23.1µM
N#CCN(C(=O)CSc1nnc(C2CC2)n1C1CC1)c1ccccc1 | i | i | i | i | nt | i
Cc1ccc(S(=O)(=O)N2CCN(C(=O)COC(=O)CC(C)c3ccccc3)CC2)c(C)c1 (centres undefined) | i | i | i | i | i | i
COCCCN1C(=O)c2[nH]nc(-c3ccccc3O)c2C1c1ccc(Cl)cc1 (centres undefined) | i | i | 23µM | i | i | ?
